Experimental data reported in PubChem BioAssay (NCATS).
Records with an inconclusive call do not appear. Unmarked numbers belong to inactive results. Active and inactive are the calls of the source. Calls come from the whole dose curve; as a rule, active = well fitted cell-killing curve with a large enough effect; inconclusive = small, poorly fitted or top-dose-only effect, or effect the other way; inactive = flat fitted curve, though single readings scatter.

tested on: JEG-3; assay: Primary qHTS to identify gynecologic anti-cancer compounds using libraries of approved drugs and bioactive compounds (AID 1345084); conditions: Gynecologic cancer cell panel viability, ATPlite luminescence, 48 h; series mostly up to 57.5 µM; activity change, negative = cytotoxicity: at the top concentration; note: nearly all actives have a fitted effect of over 55% in size
How it was run: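 Five-point cytotoxicity, 48 h drug exposure at 37 C, 5% CO2, on cells seeded 16 h beforehand. ATP content read by ATPlite luminescence.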
% is set by controls: 0 for no effect and ±100 for the full control effect; potency is the fitted concentration of half-maximal effect.

Structure (SMILES) | activity change, negative = cytotoxicity | Potency
NC(=O)c1csc(C2OC(CO)C(O)C2O)n1 (stereo not given) | -4.65% | 
COc1c2c(c(CO)c3c1C(=O)OC3)OC1(C)CCC3(O)C(C)(C)OC(=O)CCC3(C)C1C2 (stereo not given) | 6.63% [at 25.3 µM] | 
CC1=C(C)C(=O)OC(C(C)C2CCC3C4CC=C5CC(OC6OC(COC7OC(CO)C(O)C(O)C7O)C(O)C(O)C6O)CC(O)C5(C)C4CCC23C)C1 (stereo not given) | -5.27% [at 25.3 µM] | 
O=C(NCc1cccc(O)c1)c1cc2cc(F)ccc2[nH]1 | -16.4% | 
CCOc1cc(CC(=O)NC(CC(C)C)c2ccccc2N2CCCCC2)ccc1C(=O)O (stereo not given) | 7.35% | 
NC1(C(=O)NC(CCO)c2ccc(Cl)cc2)CCN(c2ncnc3[nH]ccc23)CC1 (stereo not given) | -0.866% | 
COc1cc(OC)c(/C=C/S(=O)(=O)Cc2ccc(OC)c(NCC(=O)O)c2)c(OC)c1 |  | 447 nM (active)
COC(=O)c1cc(OC)cc(OC)c1C(=O)c1c(OC)cc2c(c1O)C1CCCC(C)(O2)O1 (stereo not given) | 9.42% [at 25.3 µM] | 
O=C(O)CC1CCC(c2ccc(-c3ccc4nc(C(=O)NCc5ccc(OC(F)(F)F)cc5)cn4c3)cc2)CC1 (stereo not given) | 11.7% | 
COc1cc2occc2c(O[C@@H]2O[C@H](CO)[C@@H](O)[C@H](O)[C@H]2O)c1CCC(=O)O | -0.411% [at 25.3 µM] | 
